In all, about 52,000 compounds went through this assay and about 1,700 (3.3%) were called active. Rule as the data show it: active = survival mostly below about 52% (no sharp cut-off); inactive = mostly above about 56%. Many of the other results were omitted from the sample, so actives are more common in it than they were.
Tested on: Wild type
Assay: growth inhibition of S. aureus wild type versus tarO mutant, primary screen, teichoic acid synthesis inhibitors, RN4220, OD600 (AID 463173)
Conditions: S. aureus RN4220 wild type/DeltatarO growth, OD600, 18 h, hits give low values, screened at 18.75 µg/mL (by protocol)

Q: Which survival does the source give for `CCc1ccccc1NC(=O)CSc1nnc(CC)c(CC)n1` here?
A: Its survival is 74% (inactive).

Q: For `COc1cccc(N2CCN(C(=O)c3cnc4c(-c5ccc(F)cc5)c(C)nn4c3C)CC2)c1`, which survival is on record?
A: Its survival is -6% (active).

Q: With `O=C(Nc1c(C(=O)N2CCN(c3ccccc3F)CC2)oc2ccccc12)c1ccco1` as the molecule, how does the survival read?
A: Its survival is 69% (inactive).

Q: For `CC1(N)CCS(=O)(=O)C1` (stereo not given), which survival is on record?
A: Its survival is 110% (inactive).

Q: `COc1ccc(N2CC(NC(=O)c3ccc(OC(C)C)cc3)CC2=O)cc1` (stereo not given) was tested. Which survival did it give?
A: The survival was -2% (active).

Q: How did the survival turn out when `CN1c2ccccc2Oc2nnc(N3CCN(Cc4ccccc4)CC3)cc21` was run?
A: Its survival is 110% (inactive).

Q: How did the survival turn out when `COc1ccccc1NC(=O)CCn1nc(-c2ccccc2)c2ccccc2c1=O` was run?
A: The survival was 4% (active).

Q: For `Brc1cccc(-c2nn(-c3ccccc3)c3c2cnc2cc4c(cc23)OCO4)c1`, which survival is on record?
A: The survival was 86% (inactive).

Q: `Cc1ccc(-n2nc(C)c(C(=O)NCCCN3CCN(c4cccc(Cl)c4)CC3)c2-n2cccc2)cc1` was tested. Which survival did it give?
A: The survival was -2% (active).

Q: With `COc1cccc(/C=C(\C#N)c2nc3ccc(C)cc3[nH]2)c1` as the molecule, how does the survival read?
A: The survival was 53% (inactive).

Q: `CCOc1ccc(S(=O)(=O)c2cc3cccc(OCC)c3oc2=O)cc1` was tested. Which survival did it give?
A: Its survival is 81% (inactive).

Q: `COc1ccc(S(=O)(=O)NCC(c2ccc(N(C)C)cc2)N2CCc3ccccc32)cc1` (stereo not given) was tested. Which survival did it give?
A: Its survival is 73% (inactive).

Q: How did the survival turn out when `CCN1/C(=C\C=C2C(=O)OC(C)(C)OC2=O)Sc2ccccc21` was run?
A: The survival was 94% (inactive).

Q: How did the survival turn out when `CC1CCN(c2nc3c(-c4cccc(Br)c4)nnn3c3ccccc23)CC1` was run?
A: Its survival is 85% (inactive).

Q: For `Cc1[nH]c2ccccc2c1C1(O)C(=O)N(Cc2ccccc2)c2ccc(Cl)cc21` (stereo not given), which survival is on record?
A: Its survival is 28% (inactive).

Q: Which survival does the source give for `CCS(=O)(=O)NCCc1sc2nc(-c3ccc(OC)cc3)nn2c1C` here?
A: Its survival is 71% (inactive).

Q: With `Oc1ccc(Nc2nc3ccccc3n3cnnc23)cc1` as the molecule, how does the survival read?
A: Its survival is 78% (inactive).

Q: How did the survival turn out when `Cc1ccc(S(=O)(=O)c2nc(-c3ccco3)oc2SCC(C)C)cc1` was run?
A: Its survival is 39% (inactive).

Q: Which survival does the source give for `CCN(C(=O)c1cc2c(=O)n(CC)c3ccccc3c2s1)c1cccc(C(F)(F)F)c1` here?
A: Its survival is 89% (inactive).

Q: How did the survival turn out when `Cc1ccccc1Cn1c2ccccc2c2cnn(CC(=O)NC3CCC(C)CC3)c(=O)c21` (stereo not given) was run?
A: The survival was 78% (inactive).

Q: `COc1ccc(-c2nc(S(=O)(=O)c3ccc(C)cc3)c(N3CCCCC3)o2)cc1` was tested. Which survival did it give?
A: The survival was 63% (inactive).

Q: For `Cc1ccc(NS(=O)(=O)c2ccc3nc(-c4ccccc4)[nH]c3c2)c(Br)c1`, which survival is on record?
A: Its survival is 63% (inactive).

Q: How did the survival turn out when `COc1ccc(NC(=O)c2ccc(-c3nc(COc4ccccc4)c(C)o3)cc2)cc1` was run?
A: Its survival is 84% (inactive).

Q: How did the survival turn out when `O=C(NCc1ccccc1)c1ccc2c(c1)N(Cc1cccc(Cl)c1)C(=O)c1ccccc1S2(=O)=O` was run?
A: Its survival is 74% (inactive).

Q: `CCOC(=O)CCNC(=O)N1CCN(S(=O)(=O)c2ccc3c(ccn3C)c2)CC1` was tested. Which survival did it give?
A: Its survival is 113% (inactive).

Q: With `O=S(=O)(c1cccc(Cl)c1)c1nnn2c1nc(NCc1ccc3c(c1)OCO3)c1sccc12` as the molecule, how does the survival read?
A: The survival was 80% (inactive).

Q: `COc1cccc(CC(=O)Nc2ccc(-c3nc4ccccc4s3)cc2)c1` was tested. Which survival did it give?
A: The survival was -3% (active).

Q: With `CN1C=CC=C/C1=C1\SC(=S)N(C2CCCCC2)C1=O` as the molecule, how does the survival read?
A: Its survival is 120% (inactive).

Q: Which survival does the source give for `COc1ccc(NC(=O)Cn2c(=O)n(CC3CCCO3)c(=O)c3ccccc32)c(OC)c1` (stereo not given) here?
A: The survival was 86% (inactive).

Q: With `O=c1cc(O)c2ccccc2[nH]1` as the molecule, how does the survival read?
A: Its survival is 135% (inactive).

Q: `CC(=O)N1CCc2c(sc3c2c(=O)n(-c2ccccc2)c(=O)n3CC(=O)c2ccc(F)cc2)C1` was tested. Which survival did it give?
A: The survival was 91% (inactive).

Q: For `CCOC(=O)c1ccc(N2C(=O)c3n[nH]c(-c4ccco4)c3C2c2ccc(C)cc2)cc1` (stereo not given), which survival is on record?
A: Its survival is 32% (inactive).

Q: With `O=C(O)CCc1ccc(-c2cccs2)n1CC(=O)Nc1ccccc1C(F)(F)F` as the molecule, how does the survival read?
A: The survival was 105% (inactive).

Q: `Cc1ccccc1NC(=O)c1c(NC(=O)c2ccccc2F)sc2c1CCC(C)C2` (stereo not given) was tested. Which survival did it give?
A: The survival was 82% (inactive).

Q: For `COc1cc(C)c(Cl)cc1S(=O)(=O)NCCc1c(C)[nH]c2ccccc12`, which survival is on record?
A: The survival was 73% (inactive).

Q: With `Cc1ccccc1CSCc1ccc(C(=O)NCCc2ccccc2)o1` as the molecule, how does the survival read?
A: Its survival is 77% (inactive).

Q: For `CC(=O)NCCNc1nc2c(-c3ccc(C)cc3)nnn2c2ccccc12`, which survival is on record?
A: Its survival is 82% (inactive).

Q: Which survival does the source give for `COc1ccc(-c2cc(C(F)(F)F)nc(SCC(=O)N3CCCCC3)n2)cc1` here?
A: The survival was 97% (inactive).

Q: `CCOC(=O)c1cc(S(=O)(=O)Nc2ccc(OC)c(Cl)c2)[nH]n1` was tested. Which survival did it give?
A: The survival was -6% (active).

Q: How did the survival turn out when `COc1ccc(-c2nc(SCC(=O)Nc3ccc4c(c3)OCCO4)c(-c3ccc(F)cc3)[nH]2)cc1OC` was run?
A: Its survival is 62% (inactive).

Q: For `CCOc1ccc(-c2cc3nc(C4CCN(C(=O)OC(C)(C)C)CC4)c(C(=O)Nc4ccc(C)c(F)c4)cn3n2)cc1`, which survival is on record?
A: The survival was 86% (inactive).

Q: `Cc1ccc(CNc2ccc(-c3nc(-c4ccncc4)no3)cc2[N+](=O)[O-])cc1` was tested. Which survival did it give?
A: The survival was 87% (inactive).

Q: How did the survival turn out when `O=C(NC1CCCC1)C(c1ccccc1)N(Cc1ccccc1F)C(=O)c1ccco1` (stereo not given) was run?
A: Its survival is 118% (inactive).

Q: With `CCc1ccc(NC(=O)CSc2nc(C)c(C(=O)Nc3ccccc3)c(-c3ccc(OC)c(OC)c3)c2C#N)cc1` as the molecule, how does the survival read?
A: The survival was 85% (inactive).

Q: Which survival does the source give for `Cc1cc(C)cc(NC(=O)CCCn2c3ccccc3c(=O)c3ccccc32)c1` here?
A: The survival was 69% (inactive).

Q: `O=C(CSc1nc(-c2ccccc2)cn1-c1ccccc1)Nc1ccccc1` was tested. Which survival did it give?
A: Its survival is 68% (inactive).

Q: How did the survival turn out when `CCCc1cc(=O)[nH]c(SCc2nc(-c3ccccc3)no2)n1` was run?
A: Its survival is -2% (active).

Q: Which survival does the source give for `COCCNC(=O)Nc1ccc2c(c1)nc(C)n2C` here?
A: The survival was 87% (inactive).

Q: How did the survival turn out when `COc1ccc(-c2cn3nc(N4CCCC(C(=O)Nc5ccccc5OC)C4)sc3n2)cc1` (stereo not given) was run?
A: The survival was 135% (inactive).

Q: Which survival does the source give for `CCOc1ccc(-c2ncnn2-c2sc3c(c2C#N)CCCCC3)cc1` here?
A: Its survival is 3% (active).

Q: `CCc1cccc(-n2nnc(-c3nsc(NC(=O)c4cccs4)n3)c2C)c1` was tested. Which survival did it give?
A: The survival was -6% (active).

Q: For `COc1ccc(S(=O)(=O)N/N=C(/C2CCCCC2)C(F)(F)F)cc1`, which survival is on record?
A: The survival was 111% (inactive).

Q: Which survival does the source give for `Cc1cccc(C(=O)Nc2ccccc2OCc2cc(=O)n3cc(C)ccc3n2)c1` here?
A: Its survival is 47% (inactive).

Q: Which survival does the source give for `O=C(Nc1ccc(C(F)(F)F)cc1)C(Cc1ccccc1)n1cccc1` (stereo not given) here?
A: The survival was -2% (active).

Q: With `COc1cc2nc(NC(=O)c3ccc(S(=O)(=O)N4CCOCC4)cc3)sc2cc1OC` as the molecule, how does the survival read?
A: Its survival is 79% (inactive).

Q: With `CN(C(=O)CSc1nc2ccc(NC(=O)c3cccs3)cc2s1)c1ccccc1` as the molecule, how does the survival read?
A: Its survival is 77% (inactive).

Q: `COc1ccc(-c2c3c(=O)n(C)c(=O)n(C)c3c3n2-c2ccccc2NC3c2ccccc2OC)cc1` (stereo not given) was tested. Which survival did it give?
A: Its survival is 64% (inactive).

Q: Which survival does the source give for `O=C(CCSCc1ccc(Cl)cc1)NCCc1ccccc1` here?
A: Its survival is -6% (active).

Q: Which survival does the source give for `COc1cc2[nH]c(=O)n(CCCC(=O)N(C)Cc3ccccc3)c(=O)c2cc1OC` here?
A: The survival was 68% (inactive).

Q: Which survival does the source give for `CCn1c2ccccc2c2cc(CN3CCN(Cc4ccc(Br)cc4)CC3)ccc21` here?
A: The survival was 3% (active).

Reference: PubChem BioAssay AID463173 (ICCB-Longwood Screening Facility, Harvard Medical School, 2010)
